PubChem BioAssay (EPA / NIEHS)
Calls of active or inactive are those of the source. How the source made its calls: active means hit-call score of the fitted dose curve at least 0.9, where 1 is the maximum; inactive means score below 0.9.

Legend:
[1] = ATG_GLI_CIS: Attagene CIS-FACTORIAL HepG2 Assay for human Zinc Finger Protein GLI1 (AID 2282945); conditions: HepG2, Attagene cis-factorial reporter mRNA, GLI element; actives raise or lower the signal
Method in brief: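 Transiently transfected HepG2 cells report endogenous transcription factor activity via cis-element-driven reporter units. After 24 h compound exposure, reporter mRNA was measured by RT-PCR with capillary electrophoresis; bidirectional fitting against DMSO baseline.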

[2] = ATG_ISRE_CIS: Attagene CIS-FACTORIAL HepG2 Assay for human Interferon Regulatory Factor 1 (IRF1) binding to an Interferon-Stimulated Response Element (ISRE) (AID 2282948); conditions: HepG2 ISRE cis-reporter (Attagene), mRNA transcription readout; actives raise or lower the signal
Method in brief: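 Cell-based cis-reporter assay; HepG2; 24 h exposure; reporter mRNA by RT-PCR plus capillary electrophoresis fluorescence; activity in either direction scored relative to DMSO.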

[3] = ATG_M_06_CIS: Attagene CIS-FACTORIAL HepG2 Assay for M06 Transcription Factor (Internal Marker) (AID 2282950); conditions: HepG2 Attagene CIS-FACTORIAL M06 internal marker reporter; actives raise or lower the signal
Method in brief: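 Steps: transfect HepG2 with multiplexed cis-element reporter constructs; dose chemical 24 h; extract RNA with DNase treatment; reverse-transcribe, PCR-amplify, 6-FAM label, HpaI digest; separate fragments by capillary electrophoresis. Activity fitted both directions versus DMSO.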

[4] = target: Hypoxia-inducible factor 1-alpha (Homo sapiens) (UniProt Q16665); test: ATG_HIF1a_CIS: Attagene CIS-FACTORIAL HepG2 Assay for human Hypoxia Inducible Factor 1 (HIF1A) (AID 2282951); conditions: HepG2 Attagene cis-factorial HIF1a reporter transcription; actives raise or lower the signal
Method in brief: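 RT-PCR/capillary electrophoresis fluorescence readout of reporter transcripts from endogenous-TF-driven cis elements in transfected HepG2 cells, 24 h exposure; activity fitted in both directions against DMSO controls.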

[5] = target: Hepatocyte nuclear factor 6 (Homo sapiens) (UniProt Q9UBC0); test: ATG_HNF6_CIS: Attagene CIS-FACTORIAL HepG2 Assay for human Hepatocyte Nuclear Factor 6 (HNF6) (AID 2282952); conditions: HepG2 Attagene cis-factorial HNF6 reporter transcription; actives raise or lower the signal
Method in brief: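 Reporter mRNA induction or loss in HepG2 after 24 h exposure; transient cis-MRTU transfection; fragments quantified by capillary electrophoresis; bidirectional analysis, DMSO as negative control.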

[6] = target: Heat shock factor protein 1 (Homo sapiens) (UniProt Q00613); test: ATG_HSE_CIS: Attagene CIS-FACTORIAL HepG2 Assay for human Heat Shock Transcription Factor 1 (HSE) (AID 2282953); conditions: HepG2 HSE cis-reporter, Attagene RNA transcription; actives raise or lower the signal
Method in brief: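 Cells were transfected with cis-element-driven reporter constructs, dosed for 24 h, then total RNA was reverse-transcribed and reporter cDNA amplified, FAM-labelled and digested with HpaI. Fragments were resolved by capillary electrophoresis; gain or loss was fitted against DMSO.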

[7] = ATG_MRE_CIS: Attagene CIS-FACTORIAL HepG2 Assay for human Metal Responsive Element (MRE) (AID 2282954); conditions: HepG2 MRE cis-reporter transcription, Attagene multiplex; actives raise or lower the signal
Method in brief: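 HepG2 cells transiently transfected with cis-element-driven reporter units; mRNA measured 24 h after dosing. Reporter transcripts quantified by RT-PCR, FAM labelling, HpaI digestion and capillary electrophoresis; bidirectional fit versus DMSO.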

[8] = ATG_M_32_CIS: Attagene CIS-FACTORIAL HepG2 Assay for M32 Transcription Factor (Internal Marker) (AID 2282949); conditions: HepG2 Attagene cis-factorial M32 reporter, mRNA; actives raise or lower the signal;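 further: background control marker of the multiplexed CIS panel rather than a real target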
Method in brief: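 HepG2 cells transiently transfected with multiplexed cis-regulated reporter units, dosed 24 h. Reporter mRNA quantified by RT-PCR, 6-FAM labelling, HpaI digestion and capillary electrophoresis; bidirectional fit vs DMSO.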

[9] = ATG_GRE_CIS: Attagene CIS-FACTORIAL HepG2 Assay for human Glucocorticoid Response Elements (GRE) (AID 2282947); conditions: HepG2 GRE cis-reporter, Attagene multiplex mRNA; actives raise or lower the signal
Method in brief: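 Transiently transfected HepG2 cells carrying GRE cis-reporter units (endogenous TF activity) dosed 24 h; reporter mRNA quantified by RT-PCR, 6-FAM labelling, HpaI digestion and capillary electrophoresis. Bidirectional fit versus DMSO baseline.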

Hepatocyte nuclear factor 6 (Homo sapiens), sequence (Q9UBC0 whole entry, looked up, the tested form may be a part): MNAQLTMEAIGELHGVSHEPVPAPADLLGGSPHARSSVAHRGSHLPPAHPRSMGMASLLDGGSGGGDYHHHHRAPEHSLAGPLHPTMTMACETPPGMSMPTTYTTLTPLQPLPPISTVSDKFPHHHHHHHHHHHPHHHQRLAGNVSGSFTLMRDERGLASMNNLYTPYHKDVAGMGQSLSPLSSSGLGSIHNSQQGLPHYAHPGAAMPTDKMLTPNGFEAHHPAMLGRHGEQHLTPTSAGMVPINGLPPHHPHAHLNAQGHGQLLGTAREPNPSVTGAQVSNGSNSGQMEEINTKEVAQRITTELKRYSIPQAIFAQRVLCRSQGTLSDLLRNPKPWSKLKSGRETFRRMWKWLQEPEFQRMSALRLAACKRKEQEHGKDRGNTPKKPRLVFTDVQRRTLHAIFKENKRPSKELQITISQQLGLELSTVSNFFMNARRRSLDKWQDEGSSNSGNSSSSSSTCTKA
Hypoxia-inducible factor 1-alpha (Homo sapiens), sequence (Q16665 whole entry, looked up): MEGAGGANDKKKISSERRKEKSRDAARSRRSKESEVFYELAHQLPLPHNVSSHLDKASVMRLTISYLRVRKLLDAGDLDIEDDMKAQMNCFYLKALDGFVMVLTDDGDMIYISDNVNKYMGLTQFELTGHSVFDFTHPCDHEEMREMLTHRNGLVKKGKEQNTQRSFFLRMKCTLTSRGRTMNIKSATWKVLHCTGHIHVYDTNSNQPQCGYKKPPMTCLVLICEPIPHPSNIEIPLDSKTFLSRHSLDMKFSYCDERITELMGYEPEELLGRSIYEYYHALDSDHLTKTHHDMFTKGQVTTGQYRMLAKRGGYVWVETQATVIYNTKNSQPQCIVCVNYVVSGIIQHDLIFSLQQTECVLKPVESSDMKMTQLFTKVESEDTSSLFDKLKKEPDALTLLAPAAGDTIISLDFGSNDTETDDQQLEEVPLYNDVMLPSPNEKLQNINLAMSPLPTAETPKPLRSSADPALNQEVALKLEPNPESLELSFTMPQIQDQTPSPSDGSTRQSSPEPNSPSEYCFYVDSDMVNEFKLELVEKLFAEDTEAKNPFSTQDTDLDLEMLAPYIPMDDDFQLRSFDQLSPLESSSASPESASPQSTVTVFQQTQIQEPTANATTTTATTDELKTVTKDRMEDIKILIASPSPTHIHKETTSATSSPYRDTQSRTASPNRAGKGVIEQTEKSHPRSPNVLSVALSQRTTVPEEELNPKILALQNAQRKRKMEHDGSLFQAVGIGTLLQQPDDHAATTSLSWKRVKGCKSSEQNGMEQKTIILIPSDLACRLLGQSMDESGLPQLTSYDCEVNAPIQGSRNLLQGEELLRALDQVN
Heat shock factor protein 1 (Homo sapiens), sequence (Q00613 whole entry, looked up, the tested form may be a part): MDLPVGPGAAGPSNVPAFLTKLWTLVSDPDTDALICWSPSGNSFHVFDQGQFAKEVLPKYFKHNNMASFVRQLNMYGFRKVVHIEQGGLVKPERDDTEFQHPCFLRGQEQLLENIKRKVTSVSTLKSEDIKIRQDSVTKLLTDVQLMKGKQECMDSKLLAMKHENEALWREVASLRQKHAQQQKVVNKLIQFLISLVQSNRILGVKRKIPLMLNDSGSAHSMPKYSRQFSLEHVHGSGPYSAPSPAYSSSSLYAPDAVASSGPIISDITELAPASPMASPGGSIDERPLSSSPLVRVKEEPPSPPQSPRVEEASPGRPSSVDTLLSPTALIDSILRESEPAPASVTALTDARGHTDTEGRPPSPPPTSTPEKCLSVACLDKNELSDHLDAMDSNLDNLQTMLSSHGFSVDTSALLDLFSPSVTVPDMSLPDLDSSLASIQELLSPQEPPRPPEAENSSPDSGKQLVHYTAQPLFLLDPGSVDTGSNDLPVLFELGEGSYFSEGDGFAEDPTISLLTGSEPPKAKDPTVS

**Q.** For `CCCCCCC=O`, which outcome [1] is on record?
**A.** inactive

**Q.** And the outcome [2]?
**A.** inactive

**Q.** What about the outcome [3] of the same compound?
**A.** inactive

**Q.** What about the outcome [4] of the same compound?
**A.** inactive

**Q.** And the outcome [5]?
**A.** inactive

**Q.** What about the outcome [6] of the same compound?
**A.** inactive

**Q.** And the outcome [7]?
**A.** inactive

**Q.** Which outcome [1] does the source give for `C=CC(=O)OCC(C)OCC(C)OCC(C)OC(=O)C=C` (stereo not drawn) here?
**A.** inactive

**Q.** And the AC50 [2]?
**A.** 86.1 µM (active)

**Q.** And the outcome [8]?
**A.** inactive

**Q.** And the outcome [3]?
**A.** inactive

**Q.** And the outcome [4]?
**A.** inactive

**Q.** And the outcome [5]?
**A.** inactive

**Q.** And the outcome [6]?
**A.** inactive

**Q.** And the AC50 [7]?
**A.** 46.1 µM (active)

**Q.** With `CC(=O)OCC=C(C)C` as the compound, how does the outcome [1] read?
**A.** inactive

**Q.** And the outcome [2]?
**A.** inactive

**Q.** And the outcome [8]?
**A.** inactive

**Q.** And the outcome [3]?
**A.** inactive

**Q.** What about the outcome [5] of the same compound?
**A.** inactive

**Q.** And the outcome [6]?
**A.** inactive

**Q.** And the outcome [7]?
**A.** inactive

**Q.** With `Nc1ccc(O)c([N+](=O)[O-])c1` as the compound, how does the outcome [1] read?
**A.** inactive

**Q.** What about the outcome [9] of the same compound?
**A.** inactive

**Q.** And the outcome [8]?
**A.** inactive

**Q.** And the outcome [3]?
**A.** inactive

**Q.** What about the outcome [4] of the same compound?
**A.** inactive

**Q.** And the outcome [5]?
**A.** inactive

**Q.** What about the outcome [6] of the same compound?
**A.** inactive

**Q.** And the outcome [7]?
**A.** inactive

**Q.** With `CCCC(C)C(=O)OCC` (stereo not drawn) as the compound, how does the outcome [1] read?
**A.** inactive

**Q.** And the outcome [2]?
**A.** inactive

**Q.** And the outcome [8]?
**A.** inactive

**Q.** And the outcome [3]?
**A.** inactive

**Q.** And the outcome [4]?
**A.** inactive

**Q.** And the outcome [5]?
**A.** inactive

**Q.** And the outcome [6]?
**A.** inactive

**Q.** What about the outcome [7] of the same compound?
**A.** inactive

**Q.** Which outcome [1] does the source give for `Oc1ccc(-c2ccccc2)c(Cl)c1` here?
**A.** inactive

**Q.** And the outcome [2]?
**A.** inactive

**Q.** What about the outcome [3] of the same compound?
**A.** inactive

**Q.** What about the outcome [5] of the same compound?
**A.** inactive

**Q.** And the outcome [6]?
**A.** inactive

**Q.** What about the AC50 [7] of the same compound?
**A.** 52.9 µM (active)

**Q.** What does the source list for `O=C(O[C@@H]1Cc2c(O)cc(O)cc2O[C@@H]1c1cc(O)c(O)c(O)c1)c1cc(O)c(O)c(O)c1`?
**A.** outcome [1]: inactive; outcome [2]: inactive; outcome [8]: inactive; outcome [3]: inactive; outcome [5]: inactive; outcome [6]: inactive; outcome [7]: inactive

**Q.** Which outcome [1] does the source give for `CCCCCCCCCCCC(=O)N(C)CC(=O)O` here?
**A.** inactive

**Q.** And the outcome [8]?
**A.** inactive

**Q.** What about the outcome [3] of the same compound?
**A.** inactive

**Q.** And the outcome [5]?
**A.** inactive

**Q.** What about the outcome [6] of the same compound?
**A.** inactive

**Q.** What about the outcome [7] of the same compound?
**A.** inactive

**Q.** What does the source list for `C=C(C)C1CC=C(C)CC1` (stereo not drawn)?
**A.** outcome [1]: inactive; outcome [2]: inactive; outcome [8]: inactive; outcome [3]: inactive; outcome [4]: inactive; outcome [5]: inactive; outcome [6]: inactive; outcome [7]: inactive

**Q.** With `CCCCCCCO` as the compound, how does the outcome [1] read?
**A.** inactive

**Q.** And the outcome [2]?
**A.** inactive

**Q.** What about the outcome [8] of the same compound?
**A.** inactive

**Q.** And the outcome [3]?
**A.** inactive

**Q.** What about the outcome [4] of the same compound?
**A.** inactive

**Q.** What about the outcome [5] of the same compound?
**A.** inactive

**Q.** And the outcome [6]?
**A.** inactive

**Q.** And the outcome [7]?
**A.** inactive

**Q.** What does the source list for `CCc1cccc(C)c1N`?
**A.** outcome [1]: inactive; outcome [9]: inactive; outcome [8]: inactive; outcome [3]: inactive; outcome [4]: inactive; outcome [5]: inactive; outcome [6]: inactive; outcome [7]: inactive

**Q.** Which results are given for `CC1=CCC(C(C)C)C=C1` (stereo not drawn)?
**A.** outcome [1]: inactive; outcome [2]: inactive; outcome [8]: inactive; outcome [3]: inactive; outcome [4]: inactive; outcome [5]: inactive; outcome [6]: inactive; AC50 [7]: 62.6 µM (active)

**Q.** With `CC(C)(O)Cc1ccccc1` as the compound, how does the outcome [1] read?
**A.** inactive

**Q.** What about the outcome [2] of the same compound?
**A.** inactive

**Q.** And the outcome [8]?
**A.** inactive

**Q.** And the outcome [3]?
**A.** inactive

**Q.** And the outcome [4]?
**A.** inactive

**Q.** What about the outcome [5] of the same compound?
**A.** inactive

**Q.** And the outcome [6]?
**A.** inactive

**Q.** And the outcome [7]?
**A.** inactive

**Q.** For `Cc1c(Cl)cccc1Cl`, which outcome [1] is on record?
**A.** inactive

**Q.** And the outcome [2]?
**A.** inactive

**Q.** And the outcome [8]?
**A.** inactive

**Q.** And the outcome [3]?
**A.** inactive

**Q.** And the outcome [4]?
**A.** inactive

**Q.** And the outcome [5]?
**A.** inactive

**Q.** What about the outcome [6] of the same compound?
**A.** inactive

**Q.** What about the outcome [7] of the same compound?
**A.** inactive

**Q.** Which results are given for `CC(=O)CCC1=C(C)CCCC1(C)C`?
**A.** outcome [1]: inactive; outcome [9]: inactive; outcome [8]: inactive; outcome [3]: inactive; outcome [4]: inactive; outcome [5]: inactive; outcome [6]: inactive; outcome [7]: inactive

**Q.** Which outcome [1] does the source give for `CCOC(=O)CC(=O)c1ccccc1` here?
**A.** inactive

**Q.** What about the outcome [2] of the same compound?
**A.** inactive

**Q.** And the outcome [8]?
**A.** inactive

**Q.** And the outcome [3]?
**A.** inactive

**Q.** What about the outcome [4] of the same compound?
**A.** inactive

**Q.** And the outcome [5]?
**A.** inactive

**Q.** And the outcome [6]?
**A.** inactive

**Q.** What about the outcome [7] of the same compound?
**A.** inactive

**Q.** With `C=C(C)[C@@H]1CC=C(C)CC1` as the compound, how does the outcome [1] read?
**A.** inactive

**Q.** And the outcome [2]?
**A.** inactive

**Q.** What about the outcome [8] of the same compound?
**A.** inactive

**Q.** And the outcome [3]?
**A.** inactive

**Q.** And the outcome [4]?
**A.** inactive

**Q.** What about the outcome [5] of the same compound?
**A.** inactive

**Q.** And the outcome [6]?
**A.** inactive

**Q.** What about the outcome [7] of the same compound?
**A.** inactive

**Q.** Which outcome [1] does the source give for `CC(C)(c1ccccc1)c1ccc(Nc2ccc(C(C)(C)c3ccccc3)cc2)cc1` here?
**A.** inactive

**Q.** And the outcome [9]?
**A.** inactive

**Q.** What about the outcome [8] of the same compound?
**A.** inactive

**Q.** What about the outcome [3] of the same compound?
**A.** inactive

**Q.** And the outcome [4]?
**A.** inactive

**Q.** And the outcome [5]?
**A.** inactive

**Q.** And the outcome [6]?
**A.** inactive

**Q.** What about the outcome [7] of the same compound?
**A.** inactive

**Q.** With `CC(=O)OC1CCCCC1C(C)(C)C` (stereo not drawn) as the compound, how does the outcome [1] read?
**A.** inactive

**Q.** And the outcome [9]?
**A.** inactive

**Q.** And the outcome [8]?
**A.** inactive

**Q.** And the outcome [3]?
**A.** inactive

**Q.** And the outcome [4]?
**A.** inactive

**Q.** What about the outcome [5] of the same compound?
**A.** inactive

**Q.** What about the outcome [6] of the same compound?
**A.** inactive

**Q.** And the outcome [7]?
**A.** inactive

**Q.** For `CCCCOC(=O)CCC(C)=O`, which outcome [1] is on record?
**A.** inactive

**Q.** What about the outcome [9] of the same compound?
**A.** inactive

**Q.** And the outcome [8]?
**A.** inactive

**Q.** And the outcome [3]?
**A.** inactive

**Q.** And the outcome [4]?
**A.** inactive

**Q.** What about the outcome [5] of the same compound?
**A.** inactive

**Q.** And the outcome [6]?
**A.** inactive

**Q.** What about the outcome [7] of the same compound?
**A.** inactive
